Assay results from PubChem BioAssay AID493231 (Broad Institute, 2011).
Entries with a potency or affinity are not part of this list. Active and inactive are the calls of the source. How the calls were made is not given here.

Molecular target: Acyl-homoserine lactone acylase PvdQ (Pseudomonas aeruginosa (strain ATCC 15692 / DSM 22644 / CIP 104116 / JCM 14847 / LMG 12228 / 1C / PRS 101 / PAO1)) (UniProt Q9I194)
Experiment: P. aeruginosa PvdQ acylase inhibitors, dose response, biochemical, fluorescence, plate reader and imaging, cherry-picks (AID 493231);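 further: more negative values mean stronger inhibition of the acylase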
Conditions: purified PvdQ acylase, fluorogenic substrate; series mostly up to 10 µM

Sequence of Acyl-homoserine lactone acylase PvdQ (Pseudomonas aeruginosa (strain ATCC 15692 / DSM 22644 / CIP 104116 / JCM 14847 / LMG 12228 / 1C / PRS 101 / PAO1)) (Q9I194 whole entry, looked up): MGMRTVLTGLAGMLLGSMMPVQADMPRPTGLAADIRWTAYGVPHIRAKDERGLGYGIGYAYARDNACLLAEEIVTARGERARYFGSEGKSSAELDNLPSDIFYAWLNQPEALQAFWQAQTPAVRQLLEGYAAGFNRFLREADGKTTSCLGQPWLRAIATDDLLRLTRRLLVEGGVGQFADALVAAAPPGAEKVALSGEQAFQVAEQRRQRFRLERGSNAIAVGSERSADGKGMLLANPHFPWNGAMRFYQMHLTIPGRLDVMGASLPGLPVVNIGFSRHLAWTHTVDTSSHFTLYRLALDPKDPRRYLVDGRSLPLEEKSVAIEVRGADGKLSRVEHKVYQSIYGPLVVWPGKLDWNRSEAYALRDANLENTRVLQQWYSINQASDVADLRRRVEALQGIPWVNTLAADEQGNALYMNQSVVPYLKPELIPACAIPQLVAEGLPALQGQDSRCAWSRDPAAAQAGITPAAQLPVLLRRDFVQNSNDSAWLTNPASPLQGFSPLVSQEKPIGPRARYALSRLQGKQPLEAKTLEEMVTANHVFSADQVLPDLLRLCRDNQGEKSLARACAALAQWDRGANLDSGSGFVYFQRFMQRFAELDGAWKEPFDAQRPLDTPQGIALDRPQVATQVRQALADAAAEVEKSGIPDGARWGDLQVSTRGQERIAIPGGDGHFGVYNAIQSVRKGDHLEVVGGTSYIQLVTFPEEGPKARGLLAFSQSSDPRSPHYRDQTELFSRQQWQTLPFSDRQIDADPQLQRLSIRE

outcome, inactive:
CC(=O)c1ccc2c3c(cc(C)c2c1)CCCC3
Cc1ccc(N(c2ncnc(N)c2[N+](=O)[O-])C2CCCCC2)cc1
O=C(CN1C(=O)C2C3C=CC(C4CC34)C2C1=O)Oc1ccccc1 (stereo not given)
CN(c1ccc(C(=O)Nc2ccc3c(c2)OCCO3)cc1)S(C)(=O)=O
Cc1ccc(O)c(NC(=S)NC(=O)/C=C/c2ccco2)c1
CC(=O)N/N=C/c1c(C)[nH]n(-c2ccccc2)c1=O
CN(C)CCCN(Cc1cc2cc3c(cc2[nH]c1=O)OCO3)C(=S)Nc1cccc(Cl)c1
CSCCC(NC(=O)c1ccc([N+](=O)[O-])cc1Cl)C(=O)OCC(=O)N(C)C (stereo not given)
CN(CC1CCCN(CCc2ccc(F)cc2)C1)C(=O)CCC(F)(F)F (stereo not given)
O=C(CCCN1C(=O)/C(=C/c2ccccc2)SC1=S)Nc1ccccc1O
CN=C1S/C(=C\c2ccc(SC)cc2)C(=O)N1C
Cc1cc(NC(=O)Nc2ccc(F)c(Cl)c2)no1
Cc1[nH]nc2c1C(c1ccco1)C(C#N)=C(N)O2 (stereo not given)
O=C(COC(=O)/C=C/c1cccc(Br)c1)NC1CCCCCC1
Cc1ccc2[nH]c(=O)c(CC=C(Cl)Cl)c(C)c2c1
COc1ccc(Nc2nnc(-c3ccc(C)cc3)c3ccccc23)cc1C(=O)N1CCCCC1
O=C1C=C(c2ccccc2)OC(c2ccccc2)O1 (stereo not given)
CCOc1ccccc1NC(=S)N1CCC(NC(=O)NC23CC4CC(CC(C4)C2)C3)CC1
O=C1N(c2ccccc2)C[C@@H]2C[C@@H](c3cc4ccccc4o3)N3CCC[C@@]123
Cc1ccc2nc(-c3ccc(NS(=O)(=O)c4ccc(F)cc4)cc3)sc2c1
OC(CN1CCOCC1)Cn1c(-c2cccc(Cl)c2)nc2ccccc21 (stereo not given)
CS(=O)(=O)c1ccc2sc(NC(=O)c3cc4ccccc4o3)nc2c1
CN(C)CCN(C(=O)C1=COCCO1)c1nc2ccc(Cl)cc2s1
S=C(NCc1ccc2c(c1)OCO2)Nc1ccc2nsnc2c1
Cc1cc(C)cc(N2C(=O)CC(Sc3ccccc3C(=O)O)C2=O)c1 (stereo not given)
Cc1cccc(NCc2ccccc2O)n1
COC(=O)c1ccccc1NC(=O)CN1CCC(NC(=O)c2ccc(C)cc2)CC1
COc1ccc(NC(=O)C(c2cc3c(cc2[N+](=O)[O-])OCO3)N2CCN(C=O)CC2)cc1 (stereo not given)
Cc1cc(C)n2c(SCC(=O)Nc3ccc(F)cc3)nnc2n1
C=CCC1S/C(=N/N=C/c2cccs2)NC1=O (stereo not given)
Cc1ccccc1OCCSc1nnc(-c2ccncc2)n1C
CS(=O)(=O)N(CC(=O)Nc1ccccc1C(=O)N1CCOCC1)c1ccccc1
COCC(=O)N1CCC(Oc2ccc(C(=O)NCCc3ccncc3)cc2)CC1
CC1(OC(=O)CCc2ccccc2)C(=O)C=C2C=C(c3ccc(C#N)cc3)N(Cc3ccccc3)C=C2C1=O (stereo not given)
O=C(O)c1cc2nccc(-c3ccco3)n2n1
